Sampled rows, rich in hits. Any-hit rate of the full collection: about 2.3%.
FUS suppressor: qHTS for Suppressors of FUS Proteinopathy: Primary screen using FUS-linked yeast assay; Potency, µM (series often up to 76.6 µM), usual class: activators; hit rate 0.24% among 390,000; S. cerevisiae FUS-expressing, growth rescue, OD600, 24 h;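 note: potency is the fitted concentration of half-maximal effect; plate controls were DMSO vehicle for no effect and reference control for full effect; nearly all actives have a fitted effect of over 55% in size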
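Yeast expressing FUS under galactose induction, OD 0.005 in 2% galactose medium; compounds in a dilution series, 24 h at 30C. Growth rescue by absorbance at 600 nm; CP55940 positive control, DMSO negative.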
Abeta rescue: qHTS for compounds that reverse cellular toxicity of Amyloid beta (A-beta) peptide in yeast: Primary Screen; yeast expressing A-beta42, growth rescue, OD600, 48 h; response scale: 0% DMSO, 100% iron-clioquinol control; Potency, µM (titrated, usually from 46.1 µM), usual class: activators; hit rate 0.063% among 410,000; AID 1347071, 2019; note: potency is the fitted concentration of half-maximal effect; nearly all actives have a fitted effect of over 55% in size
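Growth rescue measured by 600 nm absorbance after 48 h yeast culture at 30 C with compound. Values normalized between DMSO and an equimolar ferric chloride plus clioquinol control.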
Akt phos inh: HTS Assay for Inhibitors of Akt Phophorylation: Primary Screen; Neuro2A IGF-stimulated pAkt S473 HTRF, 20 min; hits give low values; activity change, % for hits at 50 µM; hit rate 0.32% among 360,000; in the data active = activity change below about -80%; inconclusive = mostly about -51% to -80%; note: % is set by controls: 0 for no effect and ±100 for the full control effect
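Neuro2A cells in DMEM with 0.5% FBS, overnight at 37 deg C, given compound at single 50 µM final, then IGF (6 nM final) for 20 min at 37 deg C. Lysed; phospho-Akt Ser473 by HTRF after 24 h, 665/615 ratio.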
aSyn rescue: qHTS of alpha-syn Inhibitors; Yeast expressing alpha-synuclein, growth rescue, BacTiter-Glo, 24 h; Potency, µM (highest dose often 46.1 µM), without a hit: top-dose growth rescue (activation), actives largely listed as activators; hit rate 0.14% among 370,000; AID 652106, 2013; note: potency is the fitted concentration of half-maximal effect; % of control where 0% means no effect; nearly all actives have a fitted effect of over 65% in size
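Galactose-induced alpha-syn yeast (OD600=0.02, raffinose-pregrown) + pinned cpd, 24 hr, 30 deg C; growth by BacTiter-Glo luminescence. Growth restoration scores as activation.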
TDP43 rescue: qHTS of TDP-43 Inhibitors; hit rate 1.8% among 410,000; Potency, µM (highest dose often 46.1 µM), without a hit: at the top dose growth rescue (activation), most hits filed as activators; TDP-43 expressing yeast growth rescue, BacTiter-Glo, 24 h; note: potency is the fitted concentration of half-maximal effect; % of control where 0% means no effect; nearly all actives have a fitted effect of over 50% in size
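Luminescence from BacTiter-Glo reports growth of TDP-43-expressing yeast after 24 hr at 30 deg C with compound. Cells were raffinose-pregrown to mid-log, then seeded in galactose medium at OD600=0.02.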
An asterisk follows results filed as active; i = inactive; ? = inconclusive; · = no result shown; [ ] = dose if it differs, or a comment. Unless noted, calls come from the whole dose curve; as a rule, active = well fitted curve in the direction sought with a large enough effect; inconclusive = small, poorly fitted or top-dose-only effect, or another doubt; inactive = no such curve, though single readings can be large; an effect the other way counts as inactive or inconclusive.

SMILES	FUS suppressor	Abeta rescue	Akt phos inh	aSyn rescue	TDP43 rescue
c1ccc(CSC2=NNC(c3ccccn3)S2)cc1 (centres undefined)	i	i	i	5.6µM*	-4%
Cc1ccc(NC(=O)c2ccc3c(c2)N(CC(=O)N2CCCCC2)C(=O)C(C)(C)O3)cc1	?	i	-121%*	-10%	-8%
COc1ccc(/C=C2/C(=O)ON=C2c2ccccc2)cc1OC	i	i	i	13µM*	?
CSc1nc(N)n2nc(C(C)(C)C)cc2n1	i	i	i	-15%	18µM*
O=C(N/N=C/c1c(O)ccc2ccccc12)c1cccnc1	i	i	i	-1%	-23%
O=c1c2oc3ccccc3c2n(Cc2cccc(F)c2)c(=O)n1Cc1ccco1	i	i	·	·	-2%
CCCCNC(=O)c1nn(-c2ccc(C)cc2)c(=O)c2c1c1ccccc1n2C	i	i	·	·	9%
Cc1cc(C)n(-c2nc(C)c(C)c(=O)n2CC(=O)Nc2ccc(Cl)c(Cl)c2)n1	i	i	·	·	19%
Cc1nn(CC(=O)Nc2ccc3c(c2)OCCO3)c(C)c1[N+](=O)[O-]	i	i	i	3%	6.3µM*
CCOC(=O)c1cc(-c2ccccc2)n(-c2cccc(C(=O)Nc3ccc(F)c(F)c3)c2)c1C	?	i	·	·	13%
O=S(=O)(c1ccccc1Br)N1CCN(c2ncccn2)CC1	i	i	i	?	13µM*
NC(=NC(=O)c1ccc(Cl)cc1)N1N=CCC1c1ccccc1 (centres undefined)	i	i	i	0%	?
Cc1ccc(-n2nc(CO)c(C(=O)NCCCCc3ccccc3)n2)cc1	i	i	·	·	7%
COc1ccc2nc(N(Cc3cccnc3)C(=O)C3CCCCC3)sc2c1	i	i	·	·	6.3µM*
Cc1cccc(N2CCN(C(=O)C3CCN(S(=O)(=O)c4cccc5cccnc45)CC3)CC2C)c1 (centres undefined)	22µM*	i	i	7%	11%
COc1cccc(NC(=O)COC(=O)c2nc(Cl)ccc2Cl)c1	i	i	i	8%	16µM*
Cc1ccc(CSc2nnc(-c3cccnc3)o2)cc1	i	i	i	3%	13µM*
Cc1ccc2c(c1)-c1c(cnn1CC(=O)N1CCN(c3cc(C)ccc3C)CC1)CO2	i	i	·	·	35µM*
CCCCOc1ccc(-n2nc(C)cc2C)nn1	i	i	-101%*	0%	15%
CC(=O)c1ccc(N2CCN(C(=O)/C=C/c3ccc4ccccc4n3)CC2)cc1	i	i	i	10µM*	?
CCOc1ccc(S(=O)(=O)Nc2cccc(-c3ccc(OCC)nn3)c2)cc1	i	i	·	·	35µM*
CC(=O)C1=CCC(c2ccc(Cl)cc2)N(S(=O)(=O)c2ccccc2)C1 (centres undefined)	i	i	i	?	14µM*
Cc1ccc(C)c(NC(=O)N2CCC(CN3CCOCC3)CC2)c1	i	i	·	·	-4%
COc1cc(S(=O)(=O)N2CCN(C(=O)c3ccco3)CC2)c(OC)cc1C	i	i	i	0%	2%
CCOc1ccc(-c2nonc2NC(=O)c2ccccc2C)cc1	i	i	·	·	-7%
SMILES	FUS suppressor	Abeta rescue	Akt phos inh	aSyn rescue	TDP43 rescue
COc1ccc(Nc2nc(-c3cccc(OC)c3O)nc3ccccc23)cc1	?	i	i	3%	18µM*
Cc1ccc(-c2csc3ncnc(N4CCN(S(=O)(=O)c5ccc(C#N)cc5)CC4)c23)cc1	i	i	i	4%	?
CCOc1ccc(CCNS(=O)(=O)c2cnc[nH]2)cc1OCC	i	i	-132%*	-1%	2%
O=C(CSc1nnc(C2CC2)n1-c1ccccc1)NCCc1ccccc1	i	i	-102%*	2%	-34%
COc1cc2nc(C#N)nc(N)c2cc1OC	·	·	·	1%	·
COc1ccc(C(=O)N2c3ccccc3C=CC2C#N)cc1 (centres undefined)	i	i	i	-4%	18%
CCNc1nc(C)c2cc(Br)c(=O)n(CC)c2n1	i	i	-104%*	2%	?
Cc1ccc(CSc2ccc3nnc(-c4cccnc4)n3n2)cc1	i	i	i	-1%	7%
Cc1ccc(S(=O)(=O)c2cn(CC(=O)Nc3ccc4c(c3)OCO4)c3ccc(F)cc3c2=O)cc1	i	i	·	·	0%
COc1ccc(-c2csc(C(O)c3ccc(OC)cc3)n2)cc1 (centres undefined)	i	i	i	?	?
O=C(CSc1ccc(Cl)cc1)c1ccco1	i	i	-97%*	-1%	7%
COc1ccc(NC(=O)CC2C(=O)N(c3ccccc3)C(=O)N2CCc2sccc2C)cc1 (centres undefined)	?	i	·	·	7%
COCCCN1C(=O)c2[nH]nc(-c3cc(C)cc(C)c3O)c2C1c1ccc(O)c(OC)c1 (centres undefined)	40µM*	i	i	1%	8%
S=c1[nH]nc(Cc2ccc(Br)cc2)n1/N=C/c1ccc(Cl)cc1	i	?	i	-14%	8.9µM*
CCCN(CCC)C(=O)Cn1c(SCc2cccc(F)c2)nc2cccnc21	i	i	·	·	20%
CC(=O)Nc1cc(-c2ccccc2F)cn2c(-c3ccccc3)cnc12	i	i	i	5%	20µM*
CCOC(=O)c1ccc(N/C(=N\S(=O)(=O)c2ccccc2C)c2ccccc2)cc1	i	i	i	5%	25µM*
COc1cccc(CNC(=O)COCc2cc(-c3ccc4c(c3)OCO4)on2)c1	i	i	·	·	35µM*
COc1ccc(-n2nc([N+](=O)[O-])c(=NCCc3ccccc3)n2O)cc1	·	i	i	8%	13µM*
O=C(Nc1ccccc1C(=O)Nc1ccc(Cl)cc1)c1cccnc1	i	i	i	-3%	14µM*
CCc1ccc(Sc2cc(C(=O)NCCCN3CCCC(C)C3)c3ccccc3n2)cc1 (centres undefined)	i	i	·	7%	19%
COc1ccc(CCNC(=O)CCCn2c(=O)c3ccccc3n(Cc3ccccc3)c2=O)cc1OC	i	i	·	·	6%
N#Cc1ccccc1CN1C(=O)c2ccccc2Sc2ccc(C(=O)OCc3ccco3)cc21	?	i	·	2%	4%
CCOc1ccc(-c2nonc2NC(=O)c2oc3ccc(F)cc3c2C)cc1	i	i	·	·	-9%[9.22 µM]
Cc1ccc(S(=O)(=O)c2c(N)n(Cc3ccco3)c3nc4ccccc4nc23)cc1C	25µM*	i	i	6%	0%
Cc1cccc(N(CC(=O)NCc2ccccc2)S(C)(=O)=O)c1C	i	i	·	·	23%
O=C(NCCc1ccccc1)c1cc(-c2cccc(Cl)c2)on1	i	i	·	·	8%
Cc1ccc(C)c(C(=O)NCCN(C)C)c1	i	i	-110%*	0%	7%
